# Source: PubChem BioAssay (NCATS)
# Records with an inconclusive call do not appear. Where a call stands in place of a potency, no number is given. Active and inactive are the calls of the source. Unless noted, calls follow the shape of the full dose curve.
# Assays:
# [1] = qHTS for Inhibitors of the Functional Ribonucleoprotein Complex (vRNP) of Lassa (LASV) Arenavirus: LASV Primary Screen - GLuc reporter signal (AID 1347082; calls by dose curve; tested in HEK293 reporter line; also: nearly all actives have a fitted effect of over 60% in size; also: potency is read from the fitted curve at half-maximal effect)
# [2] = qHTS for Inhibitors of the Functional Ribonucleoprotein Complex (vRNP) of Lassa (LASV) Arenavirus: Viability assay - alamar blue signal for LASV Primary Screen (AID 1347083; calls by dose curve; tested in HEK293 reporter line; also: nearly all actives have a fitted effect of over 80% in size; also: potency is read from the fitted curve at half-maximal effect)
# [3] = qHTS for Inhibitors of the Functional Ribonucleoprotein Complex (vRNP) of Lymphocytic Choriomeningitis Arenaviruses (LCMV): Viability assay - alamar blue signal for LCMV Primary Screen (AID 1347085; calls by dose curve; tested in HEK293 reporter line; also: nearly all actives have a fitted effect of over 80% in size; also: potency is read from the fitted curve at half-maximal effect)
# [4] = target: Nucleoprotein (Lymphocytic choriomeningitis virus (strain Armstrong)) (UniProt P09992); test: qHTS for Inhibitors of the Functional Ribonucleoprotein Complex (vRNP) of Lymphocytic Choriomeningitis Arenaviruses (LCMV): LCMV Primary Screen - GLuc reporter signal (AID 1347086); also: nearly all actives have a fitted effect of over 70% in size; also: potency is read from the fitted curve at half-maximal effect
# Nucleoprotein (Lymphocytic choriomeningitis virus (strain Armstrong)), sequence (P09992 whole entry, looked up): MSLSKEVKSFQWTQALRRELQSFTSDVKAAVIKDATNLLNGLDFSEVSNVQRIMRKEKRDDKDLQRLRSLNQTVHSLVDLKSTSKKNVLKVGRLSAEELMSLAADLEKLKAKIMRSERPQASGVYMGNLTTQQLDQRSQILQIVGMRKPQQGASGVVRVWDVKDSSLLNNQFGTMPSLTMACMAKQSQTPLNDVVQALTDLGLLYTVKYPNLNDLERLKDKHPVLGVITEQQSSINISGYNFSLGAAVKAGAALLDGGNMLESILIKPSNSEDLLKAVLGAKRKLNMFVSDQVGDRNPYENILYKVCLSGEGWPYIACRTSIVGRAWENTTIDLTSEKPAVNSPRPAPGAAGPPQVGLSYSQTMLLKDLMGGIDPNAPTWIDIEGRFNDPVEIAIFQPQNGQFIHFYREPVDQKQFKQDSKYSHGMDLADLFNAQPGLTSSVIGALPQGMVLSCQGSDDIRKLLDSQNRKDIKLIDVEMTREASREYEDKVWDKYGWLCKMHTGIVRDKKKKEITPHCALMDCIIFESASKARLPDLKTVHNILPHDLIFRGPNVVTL
# [5] = Cytotoxicity counterscreen for inhibitors of SARS-CoV-2 cell entry (AID 1645845); also: nearly all actives have a fitted effect of over 50% in size
# Summary of the method: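 HEK293-ACE2 cells (Expi293F stably expressing human ACE2) seeded overnight, then compound for 1 h plus 48 h at 37C. Viability as ATP content by luminescence; normalized to wells with cells and media-only wells.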
# [6] = Confirmatory qHTS to identify inhibitors of SARS-CoV-2 cell entry (AID 1645844); also: potency is read from the fitted curve at half-maximal effect; nearly all actives have a fitted effect of over 45% in size
# Summary of the method: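 HEK293-ACE2 cells were pretreated 1 h with compound, then infected with MLV-based pseudoparticles bearing C-terminally truncated Wuhan-Hu-1 spike for 48 h at 37C; luciferase luminescence normalized to spike PP and bald PP wells.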
# [7] = Primary qHTS to identify inhibitors of SARS-CoV-2 cell entry (AID 1645846); settings: activity change, negative = inhibition: at 57.1 µM (top of the series) unless noted; also: nearly all actives have a fitted effect of over 45% in size; also: potency is read from the fitted curve at half-maximal effect
# Summary of the method: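 Entry measured by luciferase signal 48 h after adding SARS-CoV-2-S pseudotyped MLV particles to HEK293-ACE2 cells preincubated 1 h with compounds. Normalisation: bald particles and spike particles.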
# [8] = VSVG counterscreen qHTS to identify inhibitors of SARS-CoV-2 cell entry (AID 1645847); also: potency is read from the fitted curve at half-maximal effect; nearly all actives have a fitted effect of over 65% in size
# Summary of the method: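 Luminescence read after 48 h infection at 37 C with VSV-G-pseudotyped MLV particles, following 1 h compound exposure of Expi293F cells stably expressing human ACE2; scaled between bald particle and VSV-G particle wells.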
# [9] = target: Cytochrome P450 2C9 (Homo sapiens) (UniProt P11712); test: qHTS Assay for Inhibitors and Substrates of Cytochrome P450 2C9 (AID 883; active = well fitted curve in the direction sought with a large enough effect; an effect the other way counts as inactive or inconclusive; also: potency is read from the fitted curve at half-maximal effect; nearly all actives have a fitted effect of over 60% in size)
# Cytochrome P450 2C9 (Homo sapiens), sequence (P11712 whole entry, looked up): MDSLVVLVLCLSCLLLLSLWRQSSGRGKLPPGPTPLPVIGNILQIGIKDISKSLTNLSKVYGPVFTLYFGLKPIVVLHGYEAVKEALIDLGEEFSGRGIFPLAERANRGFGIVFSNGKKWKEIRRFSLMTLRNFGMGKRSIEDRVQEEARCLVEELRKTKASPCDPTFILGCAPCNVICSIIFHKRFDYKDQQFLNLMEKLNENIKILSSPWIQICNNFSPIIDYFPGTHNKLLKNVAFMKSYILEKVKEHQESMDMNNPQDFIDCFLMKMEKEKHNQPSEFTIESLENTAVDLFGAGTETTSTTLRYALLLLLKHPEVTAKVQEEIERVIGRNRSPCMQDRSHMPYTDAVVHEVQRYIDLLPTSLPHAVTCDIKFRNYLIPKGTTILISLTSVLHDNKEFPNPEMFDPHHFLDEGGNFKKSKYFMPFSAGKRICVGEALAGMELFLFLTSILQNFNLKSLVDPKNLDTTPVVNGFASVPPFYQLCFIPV
# Summary of the method: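 10nM CYP2C9 + 100uM Luciferin-H (=KM), 25mM KPO4; cpd 10 min 37C; NADPH regen, 60 min 37C; stop/detect with P450 Glo-Buffer 20 min; luminescence. Norm. to 57uM sulphaphenazole as full inhibition.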
# [10] = target: Cytochrome P450 3A4 (Homo sapiens) (UniProt P08684); test: qHTS Assay for Activators of Cytochrome P450 3A4 (AID 885; active = well fitted curve in the direction sought with a large enough effect; an effect the other way counts as inactive or inconclusive; also: nearly all actives have a fitted effect of over 65% in size)
# Cytochrome P450 3A4 (Homo sapiens), sequence (P08684 whole entry, looked up): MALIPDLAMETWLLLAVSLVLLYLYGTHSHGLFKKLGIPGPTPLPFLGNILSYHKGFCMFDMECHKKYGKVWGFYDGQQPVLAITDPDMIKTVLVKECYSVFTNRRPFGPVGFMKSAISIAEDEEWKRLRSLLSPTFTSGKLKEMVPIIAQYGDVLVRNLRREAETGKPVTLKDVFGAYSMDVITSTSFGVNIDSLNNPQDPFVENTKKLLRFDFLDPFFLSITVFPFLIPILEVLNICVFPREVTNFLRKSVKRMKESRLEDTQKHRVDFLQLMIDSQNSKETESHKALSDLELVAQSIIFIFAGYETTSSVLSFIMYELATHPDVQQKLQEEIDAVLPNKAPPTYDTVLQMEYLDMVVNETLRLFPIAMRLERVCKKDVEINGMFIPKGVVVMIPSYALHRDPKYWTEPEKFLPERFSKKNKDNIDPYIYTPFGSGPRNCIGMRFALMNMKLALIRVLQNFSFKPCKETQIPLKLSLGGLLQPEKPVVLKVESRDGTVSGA
# Summary of the method: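 Quantitative HTS format: compounds preincubated with 20nM human CYP3A4 and Luciferin-PPXE substrate at KM, reaction started by NADPH regeneration, stopped after 60 min, luciferase luminescence read 20 min later.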
Compound,Potency [1],Potency [2],Potency [3],Potency [4],Potency [5],Potency [6],"activity change, negative = inhibition [7]",Potency [8],Potency [9],Potency [10],Potency [7]
CCOC(=O)C=C[C@H](C[C@@H]1CCNC1=O)NC(=O)[C@@H](CC(=O)[C@@H](NC(=O)c1cc(C)on1)C(C)C)Cc1ccc(F)cc1,inactive,inactive,inactive,inactive,inactive,,,,,,
CC(C)c1cnn2c(NCc3ccccc3)cc(N[C@@H](CO)[C@H](O)CO)nc12,2430 nM (active),485 nM (active),685 nM (active),1720 nM (active),inactive,607 nM (active),-93.9%,482 nM (active),,,
CC(C)[C@H](CO)Nc1nc(Nc2cccc(Cl)c2)c2ncn(C(C)C)c2n1,inactive,inactive,inactive,inactive,,8570 nM (active),,8570 nM (active),7940 nM (active),inactive,7940 nM (active)
CCn1cc(-c2ccnc3[nH]c(-c4cccc(CN(C)C)c4)cc23)c(-c2ccc(NC(=O)N(C)C)cc2)n1,13700 nM (active),4850 nM (active),2430 nM (active),3430 nM (active),inactive,,,,,,
COc1cc2nccc(Oc3ccc(NC(=O)Nc4ccc(F)cc4F)c(F)c3)c2cc1OC,inactive,inactive,inactive,inactive,inactive,,,,,,
CC[C@@H]([C@H](C)O)n1ncn(-c2ccc(N3CCN(c4ccc(OCC5CO[C@@](Cn6cncn6)(c6ccc(F)cc6F)C5)cc4)CC3)cc2)c1=O (stereo partly specified),inactive,inactive,inactive,inactive,inactive,,,,,,
Cc1c(CN2CCN(S(C)(=O)=O)CC2)sc2c(N3CCOCC3)nc(-c3cnc(N)nc3)nc12,86.3 nM (active),43.2 nM (active),122 nM (active),96.8 nM (active),,215 nM (active),,1210 nM (active),,,
CC[C@H](C)n1cc(C)c2c(C(=O)NCc3c(C)cc(C)[nH]c3=O)cc(-c3ccc(N4CCNCC4)nc3)cc21,inactive,inactive,inactive,inactive,inactive,,,,,,
CC(C)c1nn(-c2c(Cl)cccc2Cl)c2nc(Cc3ccc(OCCO)cc3)[nH]c(=O)c12,172 nM (active),217 nM (active),153 nM (active),243 nM (active),inactive,34.1 nM (active),-95.3%,54.1 nM (active),,,
